From PubChem BioAssay (NCATS) come the findings set out here.

Where “and” joins values, the source holds several entries; their conditions need not be identical. Identical values can stand only once. Records with an inconclusive call do not appear. Unmarked numbers belong to inactive results. Calls of active or inactive are those of the source. The call rests on the fitted dose curve; in most records, active means well fitted cell-killing curve with a large enough effect; inconclusive means small, poorly fitted or top-dose-only effect; inactive means no such curve, though single readings can be large or run the other way.
Potency means the concentration at half of the fitted maximal effect.

The assay is described as follows: qHTS of pediatric cancer cell lines to identify multiple opportunities for drug repurposing: Confirmatory screen for Rh41 cells (AID 1347123).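 Further: 48 h compound exposure; nearly all actives have a fitted effect of over 60% in size.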 The note with it: Rh41 rhabdomyosarcoma cells, viability/cytotoxicity qHTS; series mostly up to 45.9 µM; activity change, negative = cytotoxic: at the top concentration. The source says: Drug repurposing or repositioning has been offered as a strategy for drug development in oncology programs. This approach has special potential for childhood cancers and other rare or orphan diseases, where the expected return on new drug development has been a disincentive to pharmaceuticals.
In this project we exploit the poly-pharmacology of drugs to discover new indications via phenotypic screening of a panel of 19 well-characterized cell lines derived from solid tumors seen in children and adolescents. The goal is to identify approved drugs with previously unrecognized anticancer properties that has the potential to reveal new mechanisms and biological processes involved in carcinogenesis or drug resistance. We employed a titration-based paradigm (quantitative high-throughput screening or qHTS), where all compounds were tested at multiple concentrations for their effect on cell viability. Concentration-response curves (CRCs) were derived directly from the primary screen, and both potency and efficacy values were used to identify compounds with robust bioactivity profiles. We screened the NIH Chemical Genomics Center (NCGC) Pharmaceutical Collection (NPC) and Mechanism Interrogation Plate (MIPE) small molecule collections of approved and investigational compounds against these cell lines; and measured metabolically active cells after 48 hours of compound treatment as a proxy for cell viability.
Assay Submitter: Nathalia J. Martinez, National Center for Advancing Translational Sciences, National Institutes of Health, Rockville, MD, USA; email: natalia.martinez@nih.gov
[1] Shen, M et al. Quantitative high-throughput phenotypic screening of pediatric cancer cell lines identifies multiple opportunities for drug repurposing. Oncotarget 2017 Dec 19;9(4):4758-4772. PMID 29435139.
The cells were obtained from University of North Carolina (UNC), Pediatric Preclinical Testing Program (PPT), and Coriell Institute (CI).
qHTS cell viability assay:
Cells were assayed in growth media at a density of 500-1,000 cells/well. Five microliters of cells were dispensed into 1,536-well, white, solid-bottom, TC-treated plates (Greiner Bio One) using a multidrop dispenser and incubated at 37 degrees C, 5% CO2, under a humidified atmosphere for 5 hours. Twenty-three nanoliters of compounds and controls (neutral control DMSO or positive control bortezomib at final concentration of 2.3 µM) were subsequently transferred by Kalypsys pintool. For primary screens, the MIPE collection was tested at 11-point dilutions (final concentrations range from 0.78 nM to 46 µM) and the NPC collection at 8-point dilutions (final concentrations range from 0.59 nM to 46 µM). Compounds tested in follow-up screens were assayed at 11-point dilutions. Cells were incubated for 48 hours, followed by addition of 3 µL of CellTiter-Glo (Promega). After a 15 min incubation at room temperature, samples were analyzed for luminescence intensity using a ViewLux High-throughput CCD imager equipped with clear filters.
Background: Quantitative high-throughput screening tests each substance at several concentrations.
For `CNC1CCC(N(Cc2cccc(-c3ccncc3)c2)C(=O)c2sc3c(F)ccc(F)c3c2Cl)CC1` (stereo not drawn), the Potency was 10.4 µM (active). In the case of `CCc1ccc(OCc2ccccc2C(=O)Nc2ccc3nc(C)cc(N)c3c2)cc1`, the Potency is 9.27 µM (active). The same measure, in the same setting: with `CC(C)n1nc(-c2ccc3oc(N)nc3c2)c2c(N)ncnc21` the figure was 0.0293 µM (active); with `COc1ccc2c(Oc3ccc(NC(=O)c4c(C)n(CC(C)(C)O)n(-c5ccccc5)c4=O)cc3F)ccnc2c1`, 23.3 µM (active). Take `CC1(C)S[C@H]2[C@H](NC(=O)[C@@H](N)c3ccc(O)cc3)C(=O)N2[C@@H]1C(=O)O`: the “activity change, negative = cytotoxic” value is 1.68%. The same measure, in the same setting: then `Cc1nnc(C(C)C)n1C1C[C@H]2CC[C@@H](C1)N2CC[C@H](NC(=O)C1CCC(F)(F)CC1)c1ccccc1` (stereo partly drawn), with 4.54%. As to `CC=C(C)C(=O)O[C@H]1C(C)=C[C@]23C(=O)[C@@H](C=C(CO)[C@@H](O)[C@]12O)[C@H]1[C@@H](C[C@H]3C)C1(C)C`, the Potency was 13.1 µM (active). Still for that read-out and setting: then `O=C1c2ccccc2-[n+]2ccc3c([nH]c4ccccc43)c21`, with 2.08 µM (active); and `CC[C@]1(O)C[C@@H]2CN(CCc3c([nH]c4ccccc34)[C@@](C(=O)OC)(c3cc4c(cc3OC)N(C)[C@H]3[C@@](O)(C(=O)OC)[C@H](OC(C)=O)[C@]5(CC)C=CCN6CC[C@]43[C@@H]65)C2)C1`, with 82.7 nM (active) and 104 nM (active).

For `OC[C@H]1O[C@@H](n2cnc3c2NC=NC[C@@H]3O)C[C@H]1O`, the “activity change, negative = cytotoxic” value was 25.7%. As for `Cc1cc(OCCCc2c(C(=O)O)n(Cc3cccnc3)c3c(-c4c(COc5ccc(N6CCN([S+](C)(=O)[O-])CC6)cc5)nn(C)c4C)cccc23)cc(C)c1Cl`, the Potency was 1.04 µM (active). In the case of `COc1cc(N2CCC(N3CCN(C)CC3)CC2)ccc1Nc1ncc(Cl)c(Nc2ccccc2S(=O)(=O)C(C)C)n1`, the Potency was 0.329 µM (active).

Take `CCCCCCCCCCCC1=C(O)C(=O)C=C(O)C1=O`: the “activity change, negative = cytotoxic” value was 10.3%. For `O=c1[nH]cnc2c1ncn2[C@H]1CC[C@@H](CO)O1`, the “activity change, negative = cytotoxic” value was 7.2%. `C=C1C(=O)[C@@]23C(CC[C@@H]1[C@H]2O)[C@@]12CO[C@]3(O)[C@@H](O)[C@@H]1C(C)(C)CC[C@@H]2O` (stereo partly drawn): the Potency was 2.93 µM (active).

`COc1cc2ncnc(Nc3ccc(F)c(Cl)c3)c2cc1OCCCN1CCOCC1`: the Potency is 26.9 µM (active).

Consider `NS(=O)(=O)c1cccc2c1C(=O)c1cccc(O)c1C2=O`, for which the Potency is 0.657 µM (active). For `CO[C@H]1C[C@@H]2CC[C@@H](C)[C@@](O)(O2)C(=O)C(=O)N2CCCC[C@@H]2C(=O)O[C@H]([C@H](C)C[C@@H]2CC[C@H](OP(C)(C)=O)[C@H](OC)C2)CC(=O)[C@H](C)C=C(C)[C@@H](O)[C@@H](OC)C(=O)[C@H](C)C[C@H](C)C=CC=CC=C1C`, the Potency was 4.65 µM (active). The same measure, in the same setting: with `CO[C@H]1C(=O)[C@]2(C)[C@@H](OC)C[C@H]3OC[C@@]3(OC(C)=O)[C@H]2[C@H](OC(=O)c2ccccc2)[C@]2(O)C[C@H](OC(=O)[C@H](O)[C@@H](NC(=O)OC(C)(C)C)c3ccccc3)C(C)=C1C2(C)C` the figure was 0.0165 µM (active); with `CC[C@@H]1C=C(C)C[C@H](C)C[C@H](OC)[C@H]2O[C@@](O)(C(=O)C(=O)N3CCCC[C@@H]3C(=O)O[C@H](C(C)=C[C@@H]3CC[C@H](Cl)[C@H](OC)C3)[C@H](C)[C@@H](O)CC1=O)[C@H](C)C[C@H]2OC`, 13.1 µM (active).

Take `O=C1NC(=O)C(=Cc2ccc3c(c2)OC(F)(F)O3)S1`: the “activity change, negative = cytotoxic” value is -24.2%. The same measure, in the same setting: then `Nc1ncnc2c1ncn2[C@@H]1O[C@@H](CO)[C@H](O)[C@H]1O`, with 1.12% [at 29.5 µM]; and `O=c1cc(-c2ccc(O)cc2)oc2cc(O)cc(O)c12`, with 9.14%. `CC1(C)CCC2=C(O1)c1ccccc1C(=O)C2=O`: the Potency was 8.27 µM (active). Turning to `N[C@@]1(C(=O)O)CS(=O)(=O)[C@H]2[C@H](C(=O)O)[C@H]21`, the “activity change, negative = cytotoxic” value was 19.6%.

As for `CC(=O)Oc1cc2c(s1)CCN(C(C(=O)C1CC1)c1ccccc1F)C2` (stereo not drawn), the Potency was 14.7 µM (active). Still for that read-out and setting: then `CN(C)C1CCN(C(=O)c2ccc(NC(=O)Nc3nc(N4CCOCC4)nc(N4CCOCC4)n3)cc2)CC1`, with 0.0827 µM (active). Take `O=C(O)c1ccc(-c2c[nH]c3ncc(-c4ccccc4)cc23)cc1C1CCCC1`: the “activity change, negative = cytotoxic” value was 6.18%. As for `CC(=O)Nc1ccc([C@H](C)C(=O)Nc2ncc(C(C)C)s2)cc1`, the Potency is 9.27 µM (active). Same read-out and setting: then `O=C(NCc1ccncc1)C12C[C@H]3C[C@@H](C1)CC(c1ccc(Cl)cc1)(C3)C2`, with 14.7 µM (active). Regarding `COc1ccc(-c2nc(N3CCOCC3)c3sc(CN(C)c4ncc(C(=O)NO)cn4)cc3n2)cn1`, the Potency was 0.414 µM (active). `CC1(C)O[C@H]2C[C@@H]3[C@H]4CCC5=CC(=O)C=C[C@]5(C)[C@@]4(F)[C@@H](O)C[C@]3(C)[C@]2(C(=O)CO)O1`: the “activity change, negative = cytotoxic” value is -0.31%. For the compound `Oc1ccc(C2CCN(c3ccnc4ccccc34)CC2)cc1O`, the Potency is 5.85 µM (active). Still for that read-out and setting: then `CO[C@H]1C=CC=C(C)C(=O)NC2=CC(=O)C(NCCN(C)C)=C(C[C@@H](C)C[C@H](OC)[C@@H](O)[C@@H](C)C=C(C)[C@@H]1OC(N)=O)C2=O`, with 7.37 µM (active); and `O=C(O)c1ccc(-c2cc3cccnc3c(-c3ccc4nonc4c3)n2)cc1`, with 7.37 µM (active). Turning to `COc1ncc(-c2ccc3nccc(-c4ccnnc4)c3c2)cc1NS(=O)(=O)c1ccc(F)cc1F`, the Potency is 0.0369 µM (active).

`O=C1C(Cl)=C(NCCN2CCOCC2)C(=O)c2ncccc21`: the Potency is 1.17 µM (active). For `COc1cc2nc(-c3ccc(N4CCN(C)CC4)cc3)nc(NCCN3CCOCC3)c2cc1OC`, the Potency was 0.414 µM (active).
